Source: PubChem BioAssay
The entries come from a sample that favours hits as a whole.
C diff growth – C. difficile growth inhibitors, primary screen, HTS; Clostridium difficile clinical isolate growth, OD600, 24 h; hits give low values; growth activity, negative = inhibition, % at 16 µg/mL (by protocol); hit rate 0.25% among 86,000;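 active = mean growth activity at or below -80% and every replicate also at or below -80%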;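 also: 0% = DMSO wells and -100% = levofloxacin 16 µg/mL wells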
* hit, by the source's call; ! = not confirmed by another sample.

How did O=C(Nc1ccc(C(F)(F)F)cc1)N1[C@@H]2CNC[C@H]1C2c1ccc(-c2ccccc2)cc1 (stereo partly specified) do in these assays?
C diff growth: -99*!

Results for CO[C@H]1CN(C)C(=O)c2ccc(NC(=O)Nc3ccccc3)cc2OC[C@@H](C)NC[C@@H]1C ?
C diff growth: -2

How did CN(C)C(=O)C[C@@H]1CC[C@@H](NC(=O)C2CCC2)[C@H](CO)O1 do in these assays?
C diff growth: -5

Results for O=C(Nc1cccc(F)c1)N1CCCCN2[C@H](C1)[C@@H](c1ccc(-c3ccncc3)cc1)[C@@H]2CO ?
C diff growth: -7

How did COc1ccccc1NC(=O)N1C[C@@H]2N[C@H](C1)C2c1ccc(/C=C/c2ccccc2)cc1 (stereo partly specified) do in these assays?
C diff growth: 5

Results for O=C(CN1CCOCC1)N1CCCCN2[C@@H](CO)[C@H](c3ccc(C#Cc4ccccc4)cc3)[C@@H]2C1 ?
C diff growth: -8

How did Fc1cccc(CN2[C@@H]3CNC[C@H]2C3c2ccc(-c3cccc(F)c3)cc2)c1 (stereo partly specified) do in these assays?
C diff growth: -99*!

What do the screens show for `COc1ccc(-c2ccc3c(c2)[C@@H]2[C@@H](CCN2Cc2ccccc2F)[C@H](CO)N3)cc1`?
C diff growth: 18

How did COc1ccc(CN(C)C[C@H]2OCCCC[C@@H](C)Oc3ccc(NC(=O)Nc4ccc(C(F)(F)F)cc4)cc3C(=O)N([C@H](C)CO)C[C@H]2C)cc1 do in these assays?
C diff growth: -22

How did C#CCNC(=O)C1=C[C@H](c2ccc3c(c2)OCO3)C[C@H](OCc2ccc(CO)cc2)O1 do in these assays?
C diff growth: 8

How did CCCC(=O)N1CC2(C1)CN(Cc1ccc(Cl)cc1)[C@@H](CO)c1[nH]c3cc(OC)ccc3c12 do in these assays?
C diff growth: 7

What do the screens show for `O=C(Nc1ccccc1F)N1C[C@@H]2[C@H](c3ccccc31)[C@@H](CO)N2C(=O)C1CCCCC1`?
C diff growth: 3

How did N#Cc1ccc(-c2ccc3c(c2)[C@@H]2[C@@H](CCN2Cc2ccc4c(c2)OCO4)[C@@H](CO)N3)cc1 do in these assays?
C diff growth: -102*

Results for C[C@H](CO)N1C[C@H](C)[C@@H](CN(C)C(=O)c2ccncc2)OCc2ccccc2-c2ccccc2C1=O ?
C diff growth: -6

Results for C[C@H](CO)N1C[C@H](C)[C@@H](CN(C)Cc2ccccc2)Oc2c(NC(=O)Nc3ccc(C(F)(F)F)cc3)cccc2C1=O ?
C diff growth: 13

How did COc1ccccc1C#Cc1ccc2c(c1)[C@H]1[C@H](CCN1C(=O)c1ccc(F)cc1)[C@@H](CO)N2 do in these assays?
C diff growth: -101*

Results for O=C(c1ccc(F)cc1)N1CC[C@H]2[C@H](CO)Nc3ccc(C#Cc4ccccc4F)cc3[C@H]21 ?
C diff growth: 69

What do the screens show for `Cc1ccccc1-c1ccc(C2[C@H]3CNC[C@@H]2N3C(=O)Nc2ccc(F)cc2)cc1` (stereo partly specified)?
C diff growth: 59

How did CO[C@H]1CN(C)C(=O)c2ccc(NC(=O)Nc3ccc(Cl)c(Cl)c3)cc2OC[C@H](C)NC[C@@H]1C do in these assays?
C diff growth: -99*

Results for C[C@H]1CCCCO[C@@H](CN(C)C(=O)Nc2ccc(F)cc2)[C@@H](C)CN([C@@H](C)CO)C(=O)c2cc(NS(=O)(=O)c3cccs3)ccc2O1 ?
C diff growth: 3

What do the screens show for `COc1ccccc1C#Cc1ccc2c(c1)[C@@H]1[C@@H](CCN1C(=O)c1ccncc1)[C@@H](CO)N2`?
C diff growth: -95*

How did O=C(c1ccncc1)N1C[C@@H]2N[C@H](C1)C2c1ccc(/C=C/c2ccccc2)cc1 (stereo partly specified) do in these assays?
C diff growth: -1

Results for C[C@@H]1CN([C@@H](C)CO)C(=O)c2cccc(NC(=O)Nc3ccccc3)c2O[C@@H]1CN(C)Cc1ccc(C(F)(F)F)cc1 ?
C diff growth: -97*

What do the screens show for `Cc1ccc(-c2ccc(C3[C@H]4CNC[C@@H]3N4C(=O)Nc3ccc(F)cc3)cc2)cc1` (stereo partly specified)?
C diff growth: -75

How did O=C(Nc1ccc(Cl)cc1)N1[C@@H]2CNC[C@H]1C2c1ccc(/C=C/c2ccccc2)cc1 (stereo partly specified) do in these assays?
C diff growth: -98*

Results for C(=C\c1ccc(C2[C@@H]3CN(Cc4ccccn4)C[C@H]2N3)cc1)/c1ccccc1 (stereo partly specified) ?
C diff growth: -12

How did O=C(Nc1ccc2c(c1)OCO2)N1[C@@H]2CNC[C@H]1C2c1ccc(/C=C/c2ccccc2)cc1 (stereo partly specified) do in these assays?
C diff growth: 34

Results for C/C=C/c1ccc(C2[C@@H]3CN(C(=O)Nc4ccc(F)cc4)C[C@H]2N3)cc1 (stereo partly specified) ?
C diff growth: -7

How did C[C@H](CO)N1C[C@H](C)[C@H](CN(C)Cc2ccc(F)cc2)Oc2ncc(C#CCN(C)C)cc2C1=O do in these assays?
C diff growth: 11

What do the screens show for `N#C[C@H]1[C@@H](c2ccc(C#Cc3cccc(F)c3)cc2)[C@H](CO)N1C(=O)C1CCCC1`?
C diff growth: -28

How did C[C@@H]1CN([C@@H](C)CO)C(=O)c2cc(NC(=O)c3ccncc3)ccc2O[C@@H]1CN(C)Cc1ccc(C(=O)Nc2ccccc2N)cc1 do in these assays?
C diff growth: 1

Results for COc1ccccc1C#Cc1cnc2c(c1)C(=O)N([C@@H](C)CO)C[C@H](C)[C@H](CN(C)C(=O)c1ccc3c(c1)OCO3)O2 ?
C diff growth: 3

Results for O=C(Nc1cccc(F)c1)N1CCCCN2[C@H](CO)[C@H](c3ccc(-c4ccncc4)cc3)[C@H]2C1 ?
C diff growth: -3

What do the screens show for `COc1ccccc1CN1C[C@@H]2N[C@H](C1)C2c1ccc(-c2ccccc2)cc1` (stereo partly specified)?
C diff growth: 32

Results for C[C@H](CO)N1C[C@H](C)[C@H](CN(C)C(=O)Nc2cccc3ccccc23)Oc2c(NS(=O)(=O)c3ccc(F)cc3)cccc2C1=O ?
C diff growth: -1

How did COc1ccc(NC(=O)N2C[C@@H]3N[C@H](C2)C3c2ccc(-c3cccc(F)c3)cc2)cc1 (stereo partly specified) do in these assays?
C diff growth: 3

Results for COc1ccc(NC(=O)N2CC[C@@H]3[C@H]2c2cc(Br)ccc2N(C)[C@@H]3CO)cc1 ?
C diff growth: -100*

What do the screens show for `C[C@H](CO)N1C[C@H](C)[C@H](CN(C)C(=O)NC2CCCCC2)OCCCC[C@H](C)Oc2ccc(NC(=O)CCCN(C)C)cc2C1=O`?
C diff growth: -1

Results for CC(=O)N(C)C[C@@H]1Oc2cc(-c3ccc(F)cc3)ccc2S(=O)(=O)N([C@H](C)CO)C[C@H]1C ?
C diff growth: 6

Results for Cc1ccccc1-c1ccc(C2[C@@H]3CN(C(=O)Nc4ccc(F)cc4)C[C@H]2N3)cc1 (stereo partly specified) ?
C diff growth: 50

How did C[C@@H]1CN([C@H](C)CO)C(=O)c2cccc(NC(=O)Nc3ccc(C(F)(F)F)cc3)c2O[C@H]1CN(C)Cc1ccccc1 do in these assays?
C diff growth: 11

Results for C(=C\c1ccc(C2[C@@H]3CN(Cc4nccs4)C[C@H]2N3)cc1)/c1ccccc1 (stereo partly specified) ?
C diff growth: 47

How did N#Cc1ccc(-c2ccc3c(c2)[C@H]2[C@H](CCN2C(=O)c2ccc(F)cc2)[C@@H](CO)N3)cc1 do in these assays?
C diff growth: 11

What do the screens show for `Cc1noc(C)c1S(=O)(=O)Nc1ccc2c(c1)C(=O)N([C@H](C)CO)C[C@@H](C)[C@H](CN(C)Cc1ccc(-c3ccccc3)cc1)O2`?
C diff growth: -12

Results for CN(C)C(=O)c1cccc(-c2ccc(C3[C@@H]4CN(Cc5ccc6c(c5)OCO6)C[C@H]3N4)cc2)c1 (stereo partly specified) ?
C diff growth: 10
